Compound activity: PubChem, several laboratories
APP 5UTR inh: APP translation inhibition. 190,000 tested, 0.82% active. SH-SY5Y APP 5'UTR-luciferase reporter, luminescence. inhibition, % at 2 µM;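 active means inhibition above a set limit, derived from the sample mean plus 3 SD, cut at about 45% in these data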
Ba/F3 V617F tox: reduce viability of Ba/F3 cells dependent on JAK2V617F; Ba/F3 EpoR-JAK2V617F viability, ATP luminescence; inhibition, % at 5.6 µM; 220,000 tested, 1.1% active; AID 1446;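 active means inhibition above the campaign mean plus 3 SD over all tested compounds, cut at about 24% in these data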;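 further: cytokine-independent growth of Ba/F3 cells driven by EpoR plus mutant JAK2; 0% = DMSO-treated cells and 100% = JAK inhibitor I control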
BaF3 parental: counter-screen for JAK2V617F inhibitors: parental Ba/F3 viability inhibitors | inhibition, % at 5.6 µM | 220,000 tested, 1.1% active | CellTiter-Glo ATP luminescence | AID 1486;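 active means inhibition above a per-campaign cutoff, the mean inhibition of all tested compounds plus 3 SD, cut at about 27% in these data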;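 further: 0% = DMSO wells and 100% = JAK Inhibitor I control wells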
KLF5 inhibitor: suppresses KLF5 promoter-driven expression; DLD-1 KLF5 promoter-luciferase reporter, luminescence; inhibition, % at 5 µM; 290,000 tested, 0.23% active; AID 1700;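 active means inhibition above a per-plate limit of that plate's mean compound inhibition plus 3 SD, cut at about 60% in these data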;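 further: 0% = DMSO wells and 100% = LY294002 at 200 µM; higher means less KLF5 promoter-driven luciferase light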
IEC-6 tox: counter-screen for KLF5 inhibitors: cytotoxicity in IEC-6 cells. IEC-6 cytotoxicity, luminescence viability. AID 1825. inhibition, % at 5 µM. 290,000 tested, 0.78% active; in the data active means inhibition above about 22%;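 further: 0% = plate median of test compound wells and 100% = cytotoxic reference compound wells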
BaF3 parental 2: reduces parental Ba/F3 viability, JAK2V617F counter-screen | CellTiter-Glo luminescence; cells kept alive by added IL-3 | AID 1520 | 580 tested, 31% active | inhibition, % at 5.6 µM | shares compounds with Ba/F3 V617F tox;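 active means cell growth inhibition above the hit limit set in the earlier mutant JAK2 cell screen, cut at about 27% in these data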;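 further: plate controls were DMSO-treated cells for no effect and JAK Inhibitor I control wells for full effect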
JAK2V617F confrm: Ba/F3 EpoR-JAK2V617F viability loss, confirmation; shares compounds with Ba/F3 V617F tox; CellTiter-Glo luminescence; inhibition, % at 5.6 µM; 580 tested, 66% active; AID 1521;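 active means mean inhibition above the hit cutoff derived in the earlier primary screen, cut at about 25% in these data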;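 further: 0% = DMSO-treated cells and 100% = JAK inhibitor I control wells; higher means lower luminescence from reduced cell ATP and viability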
Starred values were filed as active, the others as inactive; / = no result shown. In the library only some 1.9% were active in any assay of this set; here they are far more common.

SMILES	APP 5UTR inh	Ba/F3 V617F tox	BaF3 parental	KLF5 inhibitor	IEC-6 tox	BaF3 parental 2	JAK2V617F confrm
COc1ccc(C2=[N+](C)CCn3cccc32)c(OC)c1	2.1	76.7*	67.4*	-3.6	7.3	/	/
CCOC(=O)N1CCN(C(=O)c2cc(-c3ccc(OCC)cc3)nc3ccccc23)CC1	78.4*	68.2*	20.4	6.1	23.9*	69.2*	94.0*
Cc1ccc(-c2noc(CCC(=O)NCC3CCCO3)n2)cc1 (centres undefined)	-6.6	-1.2	0.3	-35.8	-0.7	/	/
O=C(CCl)Nc1ccc(-c2ccccc2)cc1	22.9	18.9	3.3	-31.2	-5.2	/	/
COC(=O)c1ccc(NC(=O)C(C)Oc2ccccc2)cc1 (centres undefined)	-15.8	25.9*	3.9	-15.3	-3.1	-6.8	-16.8
N=c1c2c3c(sc2ncn1Cc1ccco1)CCCCC3	5.2	24.6*	0.7	-11.6	4.2	-4.9	8.2
Cc1ccc(C(=O)NCC#N)cc1	-1.8	-1.0	8.4	-20.6	-9.9	/	/
N#C/C(=C(/O)CCCl)c1ccccn1	3.5	1.4	7.2	-3.0	1.1	/	/
Cc1nc([N+](=O)[O-])c(Br)n1CC(=O)c1ccc2ccccc2c1	-1.6	43.5*	5.8	-2.6	3.4	-2.8	76.5*
CC(C)(C)OC(=O)N[C@@H](Cc1ccccc1)c1nnc(S(=O)(=O)Cc2cccc(F)c2)o1	52.8*	44.0*	7.9	-34.5	-7.4	5.7	72.4*
CCOC(=O)c1c(C)nc2ccc(Cl)cc2c1-c1ccccc1	-15.5	-3.4	0.7	-17.7	-4.1	/	/
COc1ccc(C(=O)Nc2ccc(N3CCN(C(=O)c4ccccc4)CC3)cc2)cc1[N+](=O)[O-]	-2.9	8.4	14.6	-44.2	1.0	/	/
Cc1csc(NC(=O)c2cc3c(C)nn(Cc4ccccc4Cl)c3s2)n1	0.5	35.9*	10.4	-23.8	0.6	23.8	27.5*
Cc1nc(NCc2ccccc2)[nH]c(=O)c1CCC(C)C	-0.9	52.6*	-4.0	13.3	3.9	-1.4	-3.0
NC(=O)c1c(-c2ccc(Cl)cc2Cl)csc1NC(=O)Cc1ccccc1	-13.3	37.5*	12.3	-15.3	4.1	39.9*	65.3*
CCCCn1c(SCC(=O)c2ccc(O)c(O)c2)nc2ccsc2c1=O	-14.5	39.9*	11.5	-22.3	-3.1	31.5*	88.3*
CC(C)C(=O)N1CCN(c2ccc(NC(=O)c3ccc(Br)o3)cc2)CC1	-16.8	-1.7	1.6	-32.9	0.3	/	/
Cc1nnc(SC(C(=O)Nc2ccc(Cl)c([N+](=O)[O-])c2)c2ccccc2)[nH]c1=O (centres undefined)	9.8	-1.3	-0.5	-14.6	-0.3	/	/
COc1cccc(NC(=S)N(CCc2c(C)[nH]c3ccc(C)cc23)Cc2cccs2)c1	13.8	-2.1	6.0	-23.4	3.2	/	/
CC(=O)c1c(O)c2cccc3c2n(c1=O)CCC3	/	/	/	-8.0	-10.5	/	/
Cn1cnc([N+](=O)[O-])c1Sc1nc2ccccc2[nH]1	/	34.1*	10.0	-6.2	10.2	5.1	43.5*
C=CCOc1c(Br)cc(CNc2ccc3[nH]c(=O)[nH]c3c2)cc1OCC	3.3	32.0*	8.1	-0.9	8.0	34.7*	73.8*
COc1ccccc1CC(=O)NNC(=O)c1ccc(C(C)(C)C)cc1	/	/	/	-34.9	0.0	/	/
C=CCn1c(SCC(=O)c2ccc(O)c(O)c2)nnc1-c1ccccc1OC	1.6	34.4*	11.4	15.1	3.3	0.4	13.6
CCOC(=O)c1[nH]c(C)c(C(=O)NC2CCCCC2)c1C	-0.1	100.0*	5.7	-40.2	5.8	-5.4	-20.8
SMILES	APP 5UTR inh	Ba/F3 V617F tox	BaF3 parental	KLF5 inhibitor	IEC-6 tox	BaF3 parental 2	JAK2V617F confrm
Cc1ccc(NC(=S)N(CCN2CCOCC2)Cc2ccccc2F)cc1	8.3	2.6	8.0	-6.2	4.5	/	/
O=c1oc2ccccc2c2c1ncn2CCN1CCOCC1	-8.9	61.5*	12.5	-5.6	5.7	0.6	10.6
Cc1ccc(-c2csc3ncnc(N4CCN(Cc5ccccc5)CC4)c23)cc1	/	/	/	-42.9	-7.2	/	/
CC(=O)Nc1ccc(C(=O)Nc2nc(-c3ccccn3)cs2)cc1	-0.6	2.4	11.0	-29.6	3.8	/	/
O=C(O)/C=C/c1ccc2ccccc2n1	-2.4	-2.3	1.2	-16.4	-1.0	/	/
CCSC1=C(C#N)C(c2ccc(C)s2)CC(=O)N1 (centres undefined)	-2.2	-2.1	0.0	-3.5	-1.4	/	/
